The values that follow come from PubChem BioAssay (EPA / NIEHS).

Usually AC50 stands for the concentration at which the activity in the assay is half-maximal.

Active and inactive are the calls of the source. How the source made its calls: active means hit-call score of the fitted dose curve at least 0.9, where 1 is the maximum; inactive means score below 0.9.

Read-out in the first assay: Urokinase-type plasminogen activator receptor (uPAR), PLAUR (gene 5329)
Briefly: BSK_CASM3C_uPAR: BioMAP Diversity Plus: CASM3C Assay for Urokinase-type plasminogen activator receptor (uPAR) Biomarker Activity (AID 2283054).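 Further: cell-surface uPAR protein level quantified by ELISA.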 The following applies: primary human coronary artery smooth muscle cells; actives raise or lower the signal.
Regarding `CCN(Cc1cccc(S(=O)(=O)O)c1)c1ccc(C(=C2C=CC(=[N+](CC)Cc3cccc(S(=O)(=O)O)c3)C=C2)c2ccccc2S(=O)(=O)[O-])cc1`, the result was inactive.

For the compound `CCCCOC(=O)CC(CC(=O)OCCCC)(OC(C)=O)C(=O)OCCCC`, the result was inactive.

For `O=c1c(-c2ccc(O)cc2)coc2cc(O)cc(O)c12`, the AC50 was 29.6 µM (active).

As to `CN(C)C(=O)C1(N2CCCCC2)CCN(CC[C@@]2(c3ccc(Cl)c(Cl)c3)CN(C(=O)c3ccccc3)CCO2)CC1`, the AC50 is 24.4 µM (active).

In the case of `CCCCOC(=O)c1ccc(O)cc1`, the outcome was inactive.

`O=C1CCC(C2CCCCC2)CC1`: the outcome was inactive.

Regarding `CCO[Si](CCCNC(N)=O)(OCC)OCC`, the outcome was inactive.

Turning to `CCCCCCCCCCCCO`, the result was inactive.

For the compound `C[C@]12CC[C@@H]3c4ccc(O)cc4CC[C@H]3[C@@H]1CCC2=O`, the outcome was inactive.

Turning to `CC/C(=C(/CC)c1ccc(O)cc1)c1ccc(O)cc1`, the result was inactive.

With `CCCCCc1ccc(N)cc1`, the result was inactive.

Turning to `CN1C(=O)CC[C@H]1c1cccnc1`, the result was inactive.

Regarding `O=C(O)Cc1cc(I)c(Oc2ccc(O)c(I)c2)c(I)c1`, the result was inactive.

As to `CCCCCCCCCCCC[N+](C)(C)C`, the AC50 was 19.9 µM (active).

Regarding `CCCCCCCCCC(=O)O`, the result was inactive.

Take `Cc1cc(F)ccc1-c1cc(N2CC[C@@H](O)[C@H]2CO)ncc1N(C)C(=O)C(C)(C)c1cc(C(F)(F)F)cc(C(F)(F)F)c1`: the AC50 is 31.1 µM (active).

For `CC(C)(C)c1csc(-c2cc3cc(OCc4ccccc4CC(=O)O)ccc3o2)n1`, the outcome was inactive.

For `CC(=O)N1CCN(c2ccc(OC[C@H]3CO[C@](Cn4ccnc4)(c4ccc(Cl)cc4Cl)O3)cc2)CC1`, the outcome was inactive.

Consider `CN(C)c1ccc(C(=C2C=CC(=[N+](C)C)C=C2)c2ccc(N(C)C)cc2)cc1`, for which the AC50 is 1.54 µM (active).

As for `O=C(Nc1ccc(Cl)cc1)Nc1ccc(Cl)c(Cl)c1`, the AC50 was 9.76 µM (active).

For the compound `CCCCCCCCN(C)CCCCCCCC`, the result was inactive.

Turning to `c1ccc2ccccc2c1`, the outcome was inactive.

On to `CCCCCCCCCCCO`, for which the result was inactive.

Regarding `CC[C@@H]1C[C@H](N(Cc2cc(C(F)(F)F)cc(C(F)(F)F)c2)C(C)=O)c2cc(C(F)(F)F)ccc2N1C(=O)OC(C)C`, the result was inactive.

Turning to `CCCCCCCC[Si](OCC)(OCC)OCC`, the result was inactive.

Regarding `O=C(OCCCCCCOC(=O)c1ccccc1)c1ccccc1`, the result was inactive.

In the case of `COCC(C)OCC(C)OCC(C)O` (stereo not given), the outcome was inactive.

With `Cc1oc2c(NC(=O)c3c(Cl)cccc3Cl)cccc2c1C(C)(C)O`, the outcome was inactive.

Regarding `Clc1cc(Cl)c2c(c1)N=C1CCCCCN1C2`, the outcome was inactive.

On to `O=C(O)Cn1c(=O)n(Cc2ccc(Br)cc2F)c(=O)c2ccc(Cl)cc21`, for which the outcome was inactive.

Take `Oc1ccccc1`: the result was inactive.

As to `OC12N=C(c3ccccc3)SC1Cc1cc(Cl)ccc12` (stereo not given), the outcome was inactive.

In the case of `Cc1ccc(C(C)C)cc1`, the outcome was inactive.

Consider `Cc1cn([C@H]2C[C@H](N=[N+]=[N-])[C@@H](CO)O2)c(=O)[nH]c1=O`, for which the result was inactive.

Regarding `NC(=O)c1nc(-c2cccc(-c3cc(F)ccc3OCC(F)(F)C(F)(F)F)c2)n[nH]1`, the AC50 was 32 µM (active).

`CCCOC(=O)c1cc(O)c(O)c(O)c1`: the result was inactive.

Consider `O=CCCCC=O`, for which the result was inactive.

Consider `COc1cc(C(=O)NC2CCN(C)CC2)ccc1Nc1ncc2c(n1)N(C1CCCC1)CC(F)(F)C(=O)N2C`, for which the AC50 is 24.2 µM (active).

Read-out in the next assay: Vascular cell adhesion molecule 1 (VCAM1), VCAM1 (gene 7412)
Briefly: BSK_CASM3C_VCAM1: BioMAP Diversity Plus: CASM3C Assay for Vascular cell adhesion molecule 1 (VCAM1) Biomarker Activity (AID 2283055).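 Further: VCAM-1 protein level quantified by ELISA on the cells.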 The following applies: primary human coronary artery smooth muscle cells; actives raise or lower the signal.
In the case of `CCN(Cc1cccc(S(=O)(=O)O)c1)c1ccc(C(=C2C=CC(=[N+](CC)Cc3cccc(S(=O)(=O)O)c3)C=C2)c2ccccc2S(=O)(=O)[O-])cc1`, the outcome was inactive.

Regarding `CCCCOC(=O)CC(CC(=O)OCCCC)(OC(C)=O)C(=O)OCCCC`, the result was inactive.

For the compound `O=c1c(-c2ccc(O)cc2)coc2cc(O)cc(O)c12`, the AC50 was 25.7 µM (active).

For the compound `CN(C)C(=O)C1(N2CCCCC2)CCN(CC[C@@]2(c3ccc(Cl)c(Cl)c3)CN(C(=O)c3ccccc3)CCO2)CC1`, the AC50 is 30 µM (active).

For the compound `CCCCOC(=O)c1ccc(O)cc1`, the outcome was inactive.

`O=C1CCC(C2CCCCC2)CC1`: the outcome was inactive.

In the case of `CCO[Si](CCCNC(N)=O)(OCC)OCC`, the outcome was inactive.

As for `CCCCCCCCCCCCO`, the AC50 was 31 µM (active).

Take `C[C@]12CC[C@@H]3c4ccc(O)cc4CC[C@H]3[C@@H]1CCC2=O`: the result was inactive.

As to `CC/C(=C(/CC)c1ccc(O)cc1)c1ccc(O)cc1`, the AC50 was 20 µM (active).

Turning to `CCCCCc1ccc(N)cc1`, the result was inactive.

With `CN1C(=O)CC[C@H]1c1cccnc1`, the outcome was inactive.

As for `O=C(O)Cc1cc(I)c(Oc2ccc(O)c(I)c2)c(I)c1`, the result was inactive.

For `CCCCCCCCCCCC[N+](C)(C)C`, the AC50 is 32.9 µM (active).

Consider `CCCCCCCCCC(=O)O`, for which the result was inactive.

As to `Cc1cc(F)ccc1-c1cc(N2CC[C@@H](O)[C@H]2CO)ncc1N(C)C(=O)C(C)(C)c1cc(C(F)(F)F)cc(C(F)(F)F)c1`, the AC50 is 25.4 µM (active).

Take `CC(C)(C)c1csc(-c2cc3cc(OCc4ccccc4CC(=O)O)ccc3o2)n1`: the AC50 was 15.4 µM (active).

On to `CC(=O)N1CCN(c2ccc(OC[C@H]3CO[C@](Cn4ccnc4)(c4ccc(Cl)cc4Cl)O3)cc2)CC1`, for which the outcome was inactive.

With `CN(C)c1ccc(C(=C2C=CC(=[N+](C)C)C=C2)c2ccc(N(C)C)cc2)cc1`, the AC50 is 8.39 µM (active).

Consider `O=C(Nc1ccc(Cl)cc1)Nc1ccc(Cl)c(Cl)c1`, for which the outcome was inactive.

`CCCCCCCCN(C)CCCCCCCC`: the result was inactive.

Regarding `c1ccc2ccccc2c1`, the outcome was inactive.

As for `CCCCCCCCCCCO`, the result was inactive.

For the compound `CC[C@@H]1C[C@H](N(Cc2cc(C(F)(F)F)cc(C(F)(F)F)c2)C(C)=O)c2cc(C(F)(F)F)ccc2N1C(=O)OC(C)C`, the result was inactive.

`O=C(OCCCCCCOC(=O)c1ccccc1)c1ccccc1`: the result was inactive.

With `COCC(C)OCC(C)OCC(C)O` (stereo not given), the result was inactive.

Turning to `Cc1oc2c(NC(=O)c3c(Cl)cccc3Cl)cccc2c1C(C)(C)O`, the outcome was inactive.

For the compound `Clc1cc(Cl)c2c(c1)N=C1CCCCCN1C2`, the outcome was inactive.

For the compound `O=C(O)Cn1c(=O)n(Cc2ccc(Br)cc2F)c(=O)c2ccc(Cl)cc21`, the result was inactive.

Turning to `Oc1ccccc1`, the outcome was inactive.

For the compound `OC12N=C(c3ccccc3)SC1Cc1cc(Cl)ccc12` (stereo not given), the outcome was inactive.

As to `Cc1ccc(C(C)C)cc1`, the result was inactive.

`Cc1cn([C@H]2C[C@H](N=[N+]=[N-])[C@@H](CO)O2)c(=O)[nH]c1=O`: the result was inactive.

Regarding `NC(=O)c1nc(-c2cccc(-c3cc(F)ccc3OCC(F)(F)C(F)(F)F)c2)n[nH]1`, the result was inactive.

With `CCCOC(=O)c1cc(O)c(O)c(O)c1`, the outcome was inactive.

Take `O=CCCCC=O`: the AC50 is 22.4 µM (active).

Turning to `COc1cc(C(=O)NC2CCN(C)CC2)ccc1Nc1ncc2c(n1)N(C1CCCC1)CC(F)(F)C(=O)N2C`, the AC50 was 14.1 µM (active).
